# Source: PubChem (National Center for Advancing Translational Sciences (NCATS))
# ATXN2 expr inh: Primary qHTS for Inhibitors of ATXN expression; HEK-293 ATXN2-luciferase reporter, luminescence, 24 h; Potency, µM (doses to about 57 µM), most hits filed as inhibitors; 0.72% of 360,000 active; AID 1745845, 2022; note: nearly all actives have a fitted effect of over 55% in size
#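 ATXN2-luciferase reporter cells (luciferase flanked by upstream and downstream ATXN2 gene portions) were treated 24 h at 37 °C with compounds at up to 57 uM. SteadyGlo luminescence gave expression; GF-AFC fluorescence gave viability.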
# LDHA inh: qHTS assay for inhibitors of human lactate dehydrogenase. AID 1347041, 2019. activity change, % (values are at about 110 or 230 µM). purified LDHA, NADH/diaphorase-resazurin fluorescence; stronger effect = lower value. 0.15% of 480,000 active. L-lactate dehydrogenase A chain (Homo sapiens), P00338; in the data active = activity change below about -30%; inconclusive = mostly about -25% to -30%
#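 Human LDH5 (2 nM) was incubated with 0.06 mM NADH and 0.2 mM pyruvate for 5 min at room temperature in Tris pH 7.4. Remaining NADH was coupled through diaphorase/resazurin, and resorufin fluorescence was read at 0 and 20 min.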
# TGFb SMAD3 inh: qHTS for Inhibitors of TGF-b | AID 588855, 2011 | 1.2% of 410,000 active | HepG2 CAGA-GFP TGF-b/SMAD3 reporter, GFP fluorescence, 18 h; TGF-beta stimulated, 500 pg/mL final | Potency, µM (doses to about 46.1 µM), most hits filed as inhibitors; note: nearly all actives have a fitted effect of over 65% in size
#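 HEPG2 CAGA-GFP reporter cells (1000/well, DMEM with 1% FBS) received compounds, then recombinant TGF-beta at 500 pg/mL final for 18 hours at 37 degrees C. Per-cell GFP summed per well was normalised to unstimulated and stimulated DMSO controls before curve fitting.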
# ATXN viability: Viability Counterscreen for Primary qHTS for Inhibitors of ATXN expression. S2 cells (HEK-293 line with an ATXN2-luciferase reporter) viability, CellTiter-Fluor protease fluorescence, 24 h. Potency, µM (highest dose often 56.7 µM), actives largely listed as cytotoxic. 0.49% of 400,000 active; note: nearly all actives have a fitted effect of over 40% in size
# HepG2 tox: qHTS for Inhibitors of TGF-b: Cytotox Counterscreen; HepG2 CAGA-GFP viability, ATP luminescence, 18 h; Potency, µM (doses to about 46.1 µM), usual class: cytotoxic; 0.76% of 410,000 active
#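 HepG2 CAGA-GFP cells (1000/well, DMEM with 1% FBS) received compound, then TGF-beta at 500 pg/mL final, and were incubated 18 hours at 37 degrees C. Viability was read by CellTiter-Glo luminescence. Media-only wells were set as complete cell-killing and DMSO as no toxicity.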
# mIDH1 inhibitor: qHTS for Inhibitors of mutant isocitrate dehydrogenase 1 (IDH1): qHTS; Isocitrate dehydrogenase [NADP] cytoplasmic (Homo sapiens), O75874; IDH1-R132H enzyme, NADPH consumption, diaphorase/resazurin fluorescence; Potency, µM (top dose mostly 76.6 µM), most hits filed as inhibitors; 0.093% of 390,000 active; AID 602179, 2012; note: nearly all actives have a fitted effect of over 65% in size
# Target sequence (O75874 whole entry R132H, stated change not applied): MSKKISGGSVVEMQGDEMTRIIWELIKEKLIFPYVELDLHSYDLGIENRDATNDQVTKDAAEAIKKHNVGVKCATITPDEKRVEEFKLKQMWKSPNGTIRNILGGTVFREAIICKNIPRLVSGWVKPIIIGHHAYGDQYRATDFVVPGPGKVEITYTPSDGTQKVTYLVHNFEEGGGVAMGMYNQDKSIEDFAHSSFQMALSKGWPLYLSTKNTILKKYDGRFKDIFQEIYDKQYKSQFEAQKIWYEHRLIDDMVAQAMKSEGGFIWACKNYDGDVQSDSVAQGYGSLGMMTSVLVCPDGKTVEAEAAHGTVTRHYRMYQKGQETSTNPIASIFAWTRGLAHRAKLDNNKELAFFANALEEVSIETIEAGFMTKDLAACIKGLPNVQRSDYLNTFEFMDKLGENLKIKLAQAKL
#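 IDH1-R132H (0.5 ug/mL dispensed) in pH 7.5 Tris buffer was preincubated 30 min with compound, then given a substrate mix of 0.016 mM NADPH and 2 mM alpha-KG for 80 min at room temperature; remaining NADPH was read by diaphorase/resazurin fluorescence.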
# IDH1 autofl: qHTS for Inhibitors of mutant isocitrate dehydrogenase 1 (IDH1): Cherrypicks Autofluorescence Interference | shares compounds with mIDH1 inhibitor | Resorufin detection reagent fluorescence interference, cell-free | inhibition of signal, % at 51.2 µM | 750 tested, under 10 active | AID 623980, 2012
# IDH1 WT: qHTS for Inhibitors of mutant isocitrate dehydrogenase 1 (IDH1): Cherrypicks in WT IDH1 | shares compounds with mIDH1 inhibitor | WT IDH1 enzyme, NADPH diaphorase/resazurin fluorescence | Potency, µM (top dose mostly 115 µM), actives largely listed as inhibitors | 9% of 750 active; note: nearly all actives have a fitted effect of over 55% in size
# Target sequence (O75874 whole entry, looked up): as the sequence (O75874 whole entry R132H, stated change not applied) above, with H132R counted along it
# mIDH1 confirm: qHTS for Inhibitors of mutant isocitrate dehydrogenase 1 (IDH1): Confirmation of Cherrypicks; AID 624002, 2012; shares compounds with mIDH1 inhibitor; IDH1 R132H enzyme, NADPH diaphorase/resazurin fluorescence; Potency, µM (titrated, usually from 76.6 µM), most hits filed as inhibitors; 83% of 750 active; note: nearly all actives have a fitted effect of over 50% in size
# A number is an active result; – = inactive; ? = inconclusive; · = no result shown; [ ] = remark or other dose. An excerpt weighted towards active compounds, which were near 2.2% of everything screened. Unless noted, calls come from the whole dose curve; as a rule, active = well fitted curve in the direction sought with a large enough effect; inconclusive = small, poorly fitted or top-dose-only effect, or another doubt; inactive = no such curve, though single readings can be large; an effect the other way counts as inactive or inconclusive.
SMILES,ATXN2 expr inh,LDHA inh,TGFb SMAD3 inh,ATXN viability,HepG2 tox,mIDH1 inhibitor,others
CCOP(=O)(OCC)OCC,–,–,–,–,–,–,
CCOC(=O)c1c(-n2c(C)cc(C=C3C(=O)NC(=S)NC3=O)c2C)sc2c1CCCC2,20µM,–,?,22µM,–,14µM,IDH1 autofl=–;IDH1 WT=40µM;mIDH1 confirm=7.1µM
Nc1c(C(=O)Nc2cccc(Br)c2)sc2nc3c(cc12)N1CCC3CC1,?,–,–,–,–,–,
CCOC(=O)c1c(-n2c(C)cc(/C=C3/C(=O)NC(=O)N(CC)C3=O)c2C)sc2c1CCCC2,–,–,–,–,–,?,
O=Cc1cn(CCCOc2ccccc2)c2ccccc12,–,–,?,–,–,–,
Cc1cccc(CCNCc2cc3ccc(C)cc3[nH]c2=O)c1,–,–,–,–,–,–,
CC(C)(C)C(=O)N1Cc2ccccc2-n2nncc2C1,–,–,–,–,–,–,
CCCCCn1c(=O)c(C(=O)Nc2nc3ccccc3[nH]2)c(O)c2ccccc21,–,–,–,–,–,–,
O=C1N(c2nncs2)CCN1[N+](=O)[O-],·,–,–,–,–,–,
N#Cc1ccc(NC(=O)CSc2nnc(Cc3ccccc3)o2)cc1Cl,·,–,·,·,·,·,
CCOC(=O)c1c(/N=C/c2c(O)n(-c3cccc(C)c3)c(=O)[nH]c2=O)sc2c1CCCC2,–,–,–,–,–,?,IDH1 autofl=–;IDH1 WT=–;mIDH1 confirm=11µM
O=C(COC(=O)c1ccc(O)cc1)Nc1ccc(Cl)cc1C(=O)c1ccccc1,–[11.3 µM],–,?,–,–,58µM,IDH1 autofl=–;IDH1 WT=–;mIDH1 confirm=35µM
Cc1cnc(SCc2ccccn2)nc1C1CCCN(C(=O)c2ccc(-c3ccccc3F)cc2)C1 (stereo not drawn),·,·,·,–,·,·,
O=C(Cc1cccc(C(F)(F)F)c1)N1CCN(CC(=O)N2CCCC2)CC1,·,–,–,–,–,–,
CCOC(=O)c1c(C)[nH]c(C)c1S(=O)(=O)N1CCC(C(=O)N2CCN(c3cccc(Cl)c3)CC2)CC1,–,–,?,–,–,–,
CCCC(=O)c1cn(Cc2ccccc2C#N)c2ccccc12,·,–,·,·,·,·,
C[N+](C)(C)CC1CCCc2ccccc2C1=O (stereo not drawn),?,?,?,?,–,–,
O=C(NCc1ccc(Cl)cc1)C1CCN(C(=O)c2cnn(-c3ccccc3)c2-n2cccc2)CC1,?,–,?,–,–,–,
CN1CCN(P(=O)(c2ccccc2)c2nc3ccccc3s2)CC1 (stereo not drawn),–,–,–,–,–,–,
COc1ccccc1-n1c(-c2ccccc2Cl)nc2ccccc2c1=O,–,–,–,?,–,–,
COCCCNC(=O)Cn1cc(/C=C2\C(=O)NC(=O)N(c3ccccc3F)C2=O)c2ccccc21,–,–,?,–,–,–,
CCOP(=O)(C(NC(=O)c1ccccc1Cl)=C(Cl)Cl)c1ccccc1 (stereo not drawn),–,–,–,–,–,–,
N#Cc1c(N)[n+]([O-])c2ccccc2[n+]1[O-],·,–,·,·,·,·,
CC1(C)CN=C(Nc2nc3ccccc3s2)S1,–,–,?,–,–,–,
O=C(Nc1nccs1)C(Cl)(Cl)Cl,–,–,–,–,–,–,
SMILES,ATXN2 expr inh,LDHA inh,TGFb SMAD3 inh,ATXN viability,HepG2 tox,mIDH1 inhibitor,others
Oc1ccc(/C=N/NP(=S)(c2ccccc2)c2ccccc2)cc1O,–,–,?,?,–,–,
N#CC(C#N)=NNc1ccc(-n2ccc(C(F)(F)F)n2)cc1,?,–,3.2µM,?,–,33µM,IDH1 autofl=–;IDH1 WT=79µM;mIDH1 confirm=25µM
COc1cc2c(c(OC)c1OC)-c1ccc(O)c(=O)cc1[C@H](N)CC2,·,·,·,–,·,·,
CCOC(=O)C(C)Oc1cc(C)cc2oc(=O)c3c(c12)CCCC3 (stereo not drawn),–,–,–,–,–,–,
Cc1ccc(C2SCC(=O)Nc3c2c(C)nn3-c2ccccc2)cc1 (stereo not drawn),·,–,·,·,·,·,
Cc1ccc2[nH]c(C)c(CCN)c2c1,·,–,·,·,·,·,
Cc1cc(C)c(C)c(C(O)(C(=O)O)c2ccccc2)c1C (stereo not drawn),–,–,–,–,–,–,
COc1ccccc1CNC(=O)CCC(=O)N1C[C@H]2C[C@@H](C1)c1cccc(=O)n1C2,–,–,?,–,–,–,
O=C(O)c1[se]c2ccccc2c1Br,·,–,·,·,·,·,
O=C(NCC(c1cccnc1)N1CCN(c2ccc(F)cc2)CC1)Oc1ccccc1 (stereo not drawn),–,–,–,–,–,–,
Cc1ccc(-n2nc3c(=O)n(CC(=O)NCC(C)c4ccccc4)nc(C)c3c2C)cc1 (stereo not drawn),–,–,–,?,–,?,IDH1 autofl=–;IDH1 WT=–;mIDH1 confirm=–
CC(C)CCC1(CCc2ccncc2)C(=O)NC(=O)NC1=O,–,–,–,–,–,–,
CC1(C)C(=O)CC[C@]2(C)C3C(=O)C=C4[C@H]5C[C@@](C)(C(=O)O)CC[C@]5(C)CC[C@]4(C)[C@]3(C)CC[C@@H]12 (stereo partly drawn),–,–,?,–,–,–,
O=C(C1CCC(=O)N1Cc1ccccc1Cl)N1CCC2(CC1)OCCO2 (stereo not drawn),–,–,–,–,–,–,
O=S(=O)(c1cc(Cl)cc(Cl)c1)N1Cc2cc(N3CCOCC3)ccc2-n2nncc2C1,–,–,–,–,–,·,
N/C(=N\[N+](=O)[O-])N/N=C/c1ccc(O)cc1,–,–,–,–,–,–,
O=C1NCN(c2ccccc2)C12CCN(C(c1ccccc1OC(F)(F)F)c1nnnn1C1CCCCC1)CC2 (stereo not drawn),–,–,?,?,–,·,
